This is part of a sample that, as a whole, favours compounds with a hit. Of some 83,000 tested, about 20% had one in any assay.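 Activity criterion: percent growth below 10, measured after cells in 96-well plates were exposed to a single compound concentration for 48 hours.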 Values without a mark were called inactive. Active and inactive are the calls of the source.

The assay relates to HL-60(TB) leukemia. Put plainly: NCI-60 one-dose screen, 48 h (100 = growth as untreated, 0 = no growth, -100 = all killed). To be noted: 10 µM unless noted.
For the molecule `Cc1ncc(C(=O)Nc2ccc(CN3CCN(C)CC3)c(C(F)(F)F)c2)cc1C#Cc1cnc(N)c2ncccc12`, the growth is 6.76% (active). With `Nc1nc2c(c(-c3nc(N)nc4c3CCc3ccccc3-4)n1)CCc1ccccc1-2` the figure was 105%; with `CSc1nc(NCc2ccccc2)c(C#N)c(-c2cccc([N+](=O)[O-])c2)n1`, 107%.

`O=S(=O)(NCCNc1nccc(-c2c(-c3ccc(F)c(O)c3)nc3occn23)n1)c1ccc(Cl)cc1`: the growth was 96.6%.

For `CCOC(=O)C1(CC(C)C)CCOC1=O` (stereo not given), the growth is 96.9%.

In the case of `C=C(C)[C@@H]1CC[C@]2(C(=O)NCCCO)CC[C@]3(C)[C@H](CC[C@@H]4[C@@]5(C)CCCNC(C)(C)[C@@H]5CC[C@]43C)[C@@H]12`, the growth is 34.1%. The result for `COC(=O)[C@]12CC[C@@H](C)[C@H](C)[C@@H]1C1=CC[C@@H]3[C@@]4(C)C[C@@H](O)OC[C@](C)(C=O)C4C(=O)C[C@@]3(C)[C@]1(C)CC2` (stereo not given in full) reads -13.3% (active); that for `Cc1nn(-c2cc(=O)[nH]c3ccccc23)c(N)c1C#N`, 102%. The result for `c1cc(OCCN2CCCCCC2)ccc1CNc1ccc2nc(CCC3CCCCC3)[nH]c2c1` reads 22.9%. As to `C=C(C)CCCC(C)CC#N` (stereo not given), the growth is 108%. The result for `CCN1C(=O)N(CC)C2C1NC(=S)N2/N=C/C=C/c1cccs1` (stereo not given) reads -41.3% (active); that for `O=Cc1cc2ccccc2nc1Nc1nccs1`, 99.5%; that for `O=S(=O)(NCCNc1cc(-c2cn(-c3ccccc3)nc2-c2cccc(O)c2)ccn1)c1ccc(C(F)(F)F)cc1`, 8.76% (active). With `O=S(=O)(NCCCNc1nccc(-c2c(-c3ccc(F)cc3)nc3sccn23)n1)c1ccc(F)cc1` the figure was 35.5%; with `COc1cc(NS(C)(=O)=O)ccc1Nc1c2ccc([N+](=O)[O-])cc2nc2c(C)cccc12`, -26.6% (active). On to `O=C1/C(=C/c2cccc3cnccc23)Cc2cc(F)ccc21`, for which the growth is 105%. For `COCN1CCC2N(COC)CCC3N(COC)CCC1N23` (stereo not given), the growth was 92.6%.

As for `CCCCNCC(=O)Nc1ccc(C(=O)OCC)cc1`, the growth is 86.9%. The result for `CCCCCCCCCCCCC1C/C=C\CCCC(=O)O1` (stereo not given) reads 88.4%; that for `CN1CCN(CCCN2c3ccccc3Sc3ccc(C(F)(F)F)cc32)CC1`, 83.8%; that for `CCNCCNc1cc(-c2ccc(C(F)(F)F)cc2)c(C#N)c2nc3ccccc3n12`, -65.9% (active). Regarding `CC(=O)Nc1sc2c(c1-c1nc3ccccc3s1)CNC2`, the growth is 28.4%.

Turning to `O=[N+]([O-])c1cc([N+](=O)[O-])c(NN=C(c2ccc(O)cc2)c2ccc(O)cc2)cc1Cl`, the growth is 12.7%. In the case of `COc1cc(-c2csc(NC(=O)Nc3ccc(Cl)c(C(F)(F)F)c3)n2)cc(OC)c1OC`, the growth is -6.26% (active). With `NC(N)=Nc1cc2ccccc2c2ccccc12` the figure was 46.4%.

On to `Oc1c(Cl)cc(Cl)c2ccc(Cn3cc(-c4cccc(C(F)(F)F)c4)nn3)nc12`, for which the growth is -18.9% (active). On to `NC1(C(=O)O)CSSC1`, for which the growth was 4.59% (active). As for `Cc1nc2cc(Nc3nc(Nc4ccc(F)cc4)nc(N4CCCC4)n3)ccc2n1Cc1ccccc1`, the growth was -41.5% (active). The result for `CCN=c1cc2sc3cc(NCC)c(C)cc3nc-2cc1C` reads 2.7% (active). The result for `CCOc1c(B(O)O)cccc1-c1nc2ccc3[nH]ncc3c2c2c1CCCC2` reads 23.6%. For the molecule `N#CC1=C(N)Oc2c(sc3c(F)cccc23)C1c1ccc([N+](=O)[O-])cc1` (stereo not given), the growth was -7.41% (active).

With `S=C(Nc1ccccc1)c1ccccn1`, the growth is 107%. With `Cc1ccc(NC(=O)c2sc3nc4c(cc3c2N)C(=O)CCC4)cc1C` the figure was -10.6% (active).

With `C/C(=N\NC(=S)N1CCCCC1)c1ccccn1`, the growth was -21.6% (active). Take `FC(F)(F)c1cc(-c2nnc3n2N=C(Cl)CS3)cc(C(F)(F)F)c1`: the growth is 93.2%.

In the case of `Nc1cc2ccncc2c2ccccc12`, the growth is 90%. With `Cc1cccc(N=NC(=S)NNc2cccc(C)c2)c1` the figure was 101%. Regarding `Cn1c2ccc(Cl)cc2c2nn(C(=O)c3ccccc3)c(=O)nc21`, the growth is 113%. The result for `CC(C)NC(=O)OCc1c(COC(=O)NC(C)C)c(-c2ccc(Cl)cc2)n2c1CCC2` reads 43.9%.

As to `COP(=O)(OC)/C(=N\NS(=O)(=O)c1ccc(C)cc1)c1ccccc1`, the growth was 100%.
